# Laboratory results published in the OligoGym collection.
# Target: EPDR1
# Test: pooled miR-30 sensor sort-seq; sequence = guide strand
# Details: shRNA
# Also: reference of the scale not given here.
row,Sequence,sensor-assay potency score (higher = more potent)
1,TATCACACTGTAGTTTATGGTA,-0.596
2,TAGGATCTAGCTGACTTTCTGT,0.667
3,TAGCATTCACATCTTGACTAGT,0.0481
4,TAGAGGAATAATTACTTCCTAT,-0.811
5,TATTCAAATAATCTCTTGCAGG,-0.781
6,TAGTCTCATATCCATCTCCAGC,-1.45
7,TACGAGGGAACTCTAGTCCTGG,-0.607
8,TAGGATTCTCTAAACTGCCTTG,-0.223
9,TCAATCTGAAACATCACTCCAT,1.13

# Target: EPGN
# Test: as above
# Details: shRNA
row,Sequence,sensor-assay potency score (higher = more potent)
1,AACCACTTAATAGTAATCCAAC,-1.22
2,TTGAATAAAAGATAGACTGATA,-0.413
3,TTCTATGTTGTCAGCTTGCTGG,-0.845
4,TAAGAATCCACAGCATATGAAG,-1.16
5,TTTCTCTAGCTCATGGTGGAAT,-1.09
6,TATGTTGTCAGCTTGCTGGGCT,0.572
7,ATAACCAGTAAAACACCTGCAG,-0.113
8,TTGGAGGTGTTACAGTCACGGC,-1.5
9,TAATAGTAATCCAACACCAATC,-1.34
10,TTTCATAAGAATCCACAGCATA,-0.859
11,TAACCAGTAAAACACCTGCAGA,-1.05
12,TGCAGTAACTGTTATGATCTTC,-0.113

# Target: EPHA6
# Test: as above
# Details: shRNA
row,Sequence,sensor-assay potency score (higher = more potent)
1,TACAGTTGTTGTATCAAGCAAC,0.0165
2,TTACAGATTACACTGTATGTGA,0.175
3,TTTCTTACAGATTACACTGTAT,-0.425
4,TTTTCTGAGCTGCATCACGGGA,-0.977
5,TGTATCAAGCAACACAACTTGG,-0.401
6,TATCAAGCAACACAACTTGGTT,-0.642
7,TTCCATTACATTACATACCTGG,0.0947
8,TTGGCTTGAATTTAATTCCGTG,0.00331
9,TTCAGCTCGGAAATAACCCTTT,-0.23
10,ATTTCTTGTAGAAAACACGGAC,-0.586
11,TTTCTGACTGTAGCCACTGTAT,-1.06

# Target: EPHA8
# Test: as above
# Details: shRNA
row,Sequence,sensor-assay potency score (higher = more potent)
1,TCTCGTAGTACTTGATCTCATA,-1.09
2,TGATAGTGCATCTTCTCCTCGT,0.0465
3,TCATACTCCAGGATGATGCCGT,0.44
4,TTGACGGATCACCACCACCTGG,-1.47
5,TTGCTGTCAACCAGGACGTTGC,-1.32
6,TCTGTCTCTCCGTGTAGCCGGC,-0.777
7,TTCTCGTAGTACTTGATCTCAT,-0.461
8,TCGATTTTGAGGAACTGGCTTT,-0.582
